Bioassay records from PubChem BioAssay.
Rows were chosen to be rich in hits. Some 12% of all compounds tested hit in one or more screens of this group.
BAZ2B inh: blocks human BAZ2B. Potency, µM (top dose mostly 114 µM), for inactives: at the highest dose activity change, negative = inhibition, most hits filed as inhibitors. Q9UIF8. AID 504333. 360,000 compounds, 4.4% hits. AlphaScreen BAZ2B-H3K14Ac peptide displacement; further: on the % scale 0 is the no-effect control and ±100 the full control effect; nearly all actives have a fitted effect of over 60% in size
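AlphaScreen displacement of biotin-H3(5-23)K14Ac peptide (50 nM final) from BAZ2B (50 nM final) in PBS pH 7.4, 0.01% Tween-20; complex preformed 30 min RT, then compounds (top 110 uM) 30 min RT, beads 20 min dark.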
HP1b chromo inh: blocks HP1-beta chromodomain binding to methylated histone tails | AlphaScreen HP1-beta / biotin-H3K9me3 peptide binding | Potency, µM (highest dose often 114 µM), for inactives: top-dose activity change, negative = inhibition, most hits filed as inhibitors | 390,000 compounds, 0.56% hits; further: nearly all actives have a fitted effect of over 70% in size
Target sequence (P83916 whole entry, looked up): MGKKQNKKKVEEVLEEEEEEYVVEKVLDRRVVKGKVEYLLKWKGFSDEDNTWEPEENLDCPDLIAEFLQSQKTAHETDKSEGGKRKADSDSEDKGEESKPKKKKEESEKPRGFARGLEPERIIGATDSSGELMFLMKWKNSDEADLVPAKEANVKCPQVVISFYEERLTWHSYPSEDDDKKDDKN
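HP1-beta protein (50 nM final) preincubated 30 min at room temperature with biotinylated H3(1-18)K9me3 peptide (50 nM) in PBS pH 7.4, 0.01% Tween-20, then compound added for 30 min. AlphaScreen streptavidin donor/nickel chelate acceptor beads (10 ug/mL final), 30 min dark, luminescence read.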
JMJD2A Tudor inh: inhibitors of human JMJD2A Tudor domain; O75164; AlphaScreen JMJD2A-Tudor / H3K4me3 peptide binding; Potency, µM (highest dose often 114 µM), without a hit: at the highest dose activity change, negative = inhibition, actives largely listed as inhibitors; 390,000 compounds, 4.4% hits; AID 504339; further: on the % scale 0 is the no-effect control and ±100 the full control effect; nearly all actives have a fitted effect of over 50% in size
G9a inh: G9a (human) methyltransferase inhibition; Q96KQ7; G9a H3K9 monomethylation, AlphaScreen, 2 h; Potency, µM (doses to about 102 µM), for the others: at the top dose activity, negative = inhibition, most hits filed as inhibitors; 350,000 compounds, 8.8% hits; further: on the % scale 0 is the no-effect control and ±100 the full control effect; nearly all actives have a fitted effect of over 75% in size
Target sequence (Q96KQ7 913-1193 limits assumed): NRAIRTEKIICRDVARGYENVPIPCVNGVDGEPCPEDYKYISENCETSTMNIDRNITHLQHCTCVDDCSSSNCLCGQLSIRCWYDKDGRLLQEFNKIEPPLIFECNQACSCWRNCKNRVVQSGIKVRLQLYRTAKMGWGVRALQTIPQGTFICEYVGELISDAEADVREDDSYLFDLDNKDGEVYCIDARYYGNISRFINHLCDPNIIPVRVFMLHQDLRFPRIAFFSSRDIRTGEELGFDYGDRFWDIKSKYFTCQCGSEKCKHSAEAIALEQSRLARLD
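Quantitative HTS format: methyltransferase activity on a biotin-tagged H3K9 peptide is measured by AlphaScreen, using a rabbit anti-monomethyl-H3K9 antibody with streptavidin donor and anti-IgG acceptor beads. Final levels are 20 nM enzyme, 500 nM peptide, 20 uM SAM; 2 h RT.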
Sfp inh: Sfp phosphopantetheinyl transferase inhibition; Biochemical Sfp PPTase activity, qHTS; Potency, µM, inactives show largest response in the series, negative = inhibition, hits mostly inhibitors; 310,000 compounds, 3.5% hits; AID 1490;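 further: the enzyme is Sfp with the accession as filed and its product quenches rhodamine fluorescence; 0% = enzyme reaction without inhibitor and -100% = no enzyme wells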
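Reaction rates are the 30-min fluorescence difference (ex 525, em 598 nm) in wells containing 15 nM Sfp, 5 uM rhodamine-CoA and 12.5 uM BHQ-2-YbbR at pH 7.6 with 10 mM MgCl2.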
PLK1 PBD block: PLK1 (human) polo-box domain binding inhibition. Potency, µM, without a hit: max response, negative = inhibition, hits mostly inhibitors. 360,000 compounds, 2.8% hits. P53350. Plk1 PBD binding of FITC phosphopeptide, fluorescence polarization; further: series mostly up to about 57 µM; on the % scale 0 is the no-effect control and ±100 the full control effect; nearly all actives have a fitted effect of over 65% in size
Active calls of the source: *; ! = not confirmed by another sample; [ ] = dose if it differs, or a comment. The call rests on the fitted dose curve; in most records, active means well fitted curve in the direction sought with a large enough effect; inconclusive means small, poorly fitted or top-dose-only effect, or another doubt; inactive means no such curve, though single readings can be large; an effect the other way counts as inactive or inconclusive. Potency means the concentration at half of the fitted maximal effect.

What do the screens show for `Nc1ccc(CCN2CCCC2)cc1`?
BAZ2B inh: -18.9%; HP1b chromo inh: 32.7%; JMJD2A Tudor inh: 2.7%; G9a inh: 39.8µM*; Sfp inh: 10.7%; PLK1 PBD block: 2.9%

How did COc1ccc(OCC(=O)N2CCN(C3CCC(c4ccccc4)CC3)CC2)cc1 (configuration not stated) do in these assays?
BAZ2B inh: 50.1µM*; HP1b chromo inh: inconclusive; JMJD2A Tudor inh: 20µM*; G9a inh: inconclusive; Sfp inh: -1.0%; PLK1 PBD block: -9.8%

What do the screens show for `c1ccc(CCN2CCC(N3CCN(c4ccccc4)CC3)CC2)cc1`?
BAZ2B inh: 18.9%; HP1b chromo inh: 27.0%; JMJD2A Tudor inh: -12.8%; G9a inh: 13.3%[59 µM]; Sfp inh: 11.2%; PLK1 PBD block: -0.8%

What do the screens show for `COc1ccc2[nH]c3c(c2c1)CCNC3C` (configuration not stated)?
BAZ2B inh: -23.5%; HP1b chromo inh: 45.4%; JMJD2A Tudor inh: -22.6%; G9a inh: 18.6%; Sfp inh: 11.7%; PLK1 PBD block: -5.6%

What do the screens show for `C=CCn1c(O)c(/C=C2/C=c3ccccc3=N2)c(=O)[nH]c1=S`?
BAZ2B inh: -8.7%; HP1b chromo inh: 24.2%; JMJD2A Tudor inh: -4.1%; Sfp inh: 0.6%; PLK1 PBD block: inconclusive

How did CC(=O)OCOCC(=O)OCO[P+](=O)C(OCOC(C)=O)c1cc([N+](=O)[O-])ccc1Oc1ccc(Br)cc1 (configuration not stated) do in these assays?
G9a inh: 14.3%[59 µM]; Sfp inh: 18.3%

Results for C[N+]1([O-])[C@@H]2CC[C@H]1CC(OC(=O)[C@@H](CO)c1ccccc1)C2 (some centres not stated) ?
G9a inh: 22.1%[5.15 µM]; Sfp inh: -10.8%

What do the screens show for `CC(Cc1ccc(OCC(=O)O)cc1)NCC(O)c1cccc(Cl)c1` (configuration not stated)?
G9a inh: 20.5%[12.7 µM]; Sfp inh: 4.7%

Results for C/C1=C/C(=O)O[C@@H]2C[C@@H](CC[C@H](C)/C=C\CC1)O[C@@](O)(C1CSC(=O)N1)C2 (some centres not stated) ?
Sfp inh: 18.1%

What do the screens show for `O=C1NC(=O)C(=Cc2coc3ccccc3c2=O)C(=O)N1`?
HP1b chromo inh: -2.4%; JMJD2A Tudor inh: -22.2%; G9a inh: 35.5µM*; Sfp inh: 39.8µM*; PLK1 PBD block: 10.6µM*

How did CCN(CC)P(=S)(c1c(C)nc2ccccn12)c1c(C)nc2ccccn12 do in these assays?
BAZ2B inh: -4.0%; HP1b chromo inh: -24.6%; JMJD2A Tudor inh: -11.7%; G9a inh: 14.1µM*; Sfp inh: 50.1µM*; PLK1 PBD block: 5.32µM*

How did CCN(CC)CCN=Cc1c(O)n(Cc2ccco2)c(=O)[nH]c1=O do in these assays?
BAZ2B inh: -5.1%; HP1b chromo inh: -11.6%; JMJD2A Tudor inh: -9.3%; Sfp inh: -1.2%; PLK1 PBD block: -8.6%

Results for C[C@H](N)C(=O)N[C@@H](C)C(=O)N[C@@H](Cc1ccccc1)C(=O)CCl ?
G9a inh: 15.8µM*; Sfp inh: 16.9%

Results for COC(=O)C1=CO[C@@H](C)[C@@H]2CN3CC[C@]4(C(=O)Nc5c4ccc(OC)c5OC)[C@H]3C[C@H]12 ?
Sfp inh: 2.2%

What do the screens show for `CN1CCN(CC#CCOc2ccc(Cl)cc2)CC1`?
BAZ2B inh: 39.8µM*; HP1b chromo inh: inconclusive; JMJD2A Tudor inh: 7.94µM*; G9a inh: 11.2µM*; Sfp inh: inconclusive; PLK1 PBD block: -10.9%

How did O=C1NC(=O)N(Cc2ccco2)C(=O)/C1=C/c1cccn1CCOc1ccccc1Cl do in these assays?
BAZ2B inh: 44.7µM*; HP1b chromo inh: 24.7%; JMJD2A Tudor inh: -24.8%; G9a inh: inconclusive; Sfp inh: -10.5%; PLK1 PBD block: inconclusive

How did C#CCN1C(C)=C(C(=O)CCO)[C@@H](c2cccc(-n3oo3)c2)C(C(=O)OC)=C1C do in these assays?
Sfp inh: -12.4%

Results for COc1ccc(N2C(=O)/C(=C/c3ccc(OC)c(OC)c3)C(=O)NC2=S)cc1 ?
BAZ2B inh: -29.9%; HP1b chromo inh: inconclusive; JMJD2A Tudor inh: 56.2µM*; Sfp inh: -94.0%; PLK1 PBD block: 7.52µM*

Results for c1ccc(CCCN2CCN(CCOC(c3ccccc3)c3ccccc3)CC2)cc1 ?
HP1b chromo inh: 4.4%; JMJD2A Tudor inh: 56.2µM*; G9a inh: 10µM*; Sfp inh: -17.0%; PLK1 PBD block: inconclusive

How did COC(=O)NC(=S)Nc1ccccc1NC(=S)NC(=O)OC do in these assays?
HP1b chromo inh: 4.8%; JMJD2A Tudor inh: -24.1%; Sfp inh: 31.6µM*; PLK1 PBD block: inconclusive

What do the screens show for `Cn1ncnc2c(=O)n(C)c(=O)nc1-2`?
BAZ2B inh: 7.7%; HP1b chromo inh: 62.1%; JMJD2A Tudor inh: -4.3%; G9a inh: 12.6µM*; Sfp inh: inconclusive; PLK1 PBD block: inconclusive

Results for COc1ccc2nc(NC(=O)CCNS(=O)(=O)c3ccc4c(c3)oc(=O)n4C)sc2c1 ?
BAZ2B inh: inconclusive; HP1b chromo inh: 19.1%; JMJD2A Tudor inh: -6.9%; G9a inh: 12.3%[12.7 µM]; Sfp inh: -0.6%; PLK1 PBD block: -1.1%

Results for O=c1[nH]sc2cc(F)ccc12 ?
BAZ2B inh: 44.7µM*; HP1b chromo inh: inconclusive; JMJD2A Tudor inh: 22.4µM*; G9a inh: 1.58µM*; Sfp inh: 3.16µM*; PLK1 PBD block: 3.77µM*

Results for CN1CCc2nc3sc(C#N)c(N)c3c(-c3cccs3)c2C1 ?
BAZ2B inh: inconclusive; HP1b chromo inh: 4.9%; JMJD2A Tudor inh: -28.4%; G9a inh: inconclusive; Sfp inh: 50.1µM*; PLK1 PBD block: -24.1%

What do the screens show for `Cn1c(O)c(C=Nc2ccccc2Sc2ccccc2)c(=O)n(C)c1=O`?
BAZ2B inh: 1.5%; HP1b chromo inh: 99.2%; JMJD2A Tudor inh: 22.7%[57.1 µM]; G9a inh: 10.7%[59 µM]; Sfp inh: 3.9%; PLK1 PBD block: -25.2%

How did Cc1ccc(-c2nc3c(=O)n(C)c(=O)nc-3n(C)n2)cc1 do in these assays?
HP1b chromo inh: 5.8%[57 µM]; JMJD2A Tudor inh: 10.0%[57.1 µM]

What do the screens show for `O=C(O)CCC1NCC2CC1CN1CCCCC21` (configuration not stated)?
Sfp inh: -10.3%

How did CC(=O)O.CC(=O)O.[Cd] do in these assays?
Sfp inh: 25.1µM*
